Test in all cases: NCI-60 one-dose screen, 48 h (100 = growth as untreated, 0 = no growth, -100 = all killed)
One experiment deals with DU-145 prostate. The conditions noted are these: 10 µM unless noted.
For the next experiment, the system named is K-562 leukemia. The following applies: 10 µM unless noted.
A further experiment deals with MALME-3M melanoma. The conditions noted are these: 10 µM unless noted.
In the next experiment the test system is MDA-MB-231 breast. The conditions noted are these: 10 µM unless noted.
For the next experiment, the system named is RXF 393 renal. The conditions noted are these: 10 µM unless noted.
The subject of a further experiment is SF-268 CNS. The following applies: 10 µM unless noted.
For a further experiment, the system named is SF-295 CNS. The conditions noted are these: 10 µM unless noted.
A further experiment has as its system SF-539 CNS. The following applies: 10 µM unless noted.
The test system of another experiment is UACC-257 melanoma. The conditions noted are these: 10 µM unless noted.
Another experiment concerns M14 melanoma. The conditions noted are these: 10 µM unless noted.
The next experiment deals with HCT-15 colon. The conditions noted are these: 10 µM unless noted.
A further experiment has as its system HT29 colon. The conditions noted are these: 10 µM unless noted.
The next experiment relates to SNB-75 CNS. The conditions noted are these: 10 µM unless noted.
A further experiment concerns SNB-19 CNS. The conditions noted are these: 10 µM unless noted.
A further experiment relates to U251 CNS. The conditions noted are these: 10 µM unless noted.
Another experiment concerns PC-3 prostate. The conditions noted are these: 10 µM unless noted.
In a further experiment the test system is SK-MEL-5 melanoma. The following applies: 10 µM unless noted.
A further experiment deals with UACC-62 melanoma. The following applies: 10 µM unless noted.
For another experiment, the system named is LOX IMVI melanoma. The following applies: 10 µM.
In another experiment the test system is SK-MEL-28 melanoma. The conditions noted are these: 10 µM unless noted.

Each structure is given as a SMILES string. The panel holds about 83,000 compounds, 20% with a hit somewhere; the sample as a whole holds those more often.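 Assay: single dose, 48 h. Readout: percent growth (0 = no net growth; negative = cell death). Active: <10.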 Unmarked numbers belong to inactive results. The source made the active and inactive calls.

`CN(C)c1nc(NCCNS(=O)(=O)c2ccc(C3=Nc4c(N)nc(N)nc4NC(c4ccc(Cl)cc4)C3)cc2)nc(Nc2ccc(F)cc2)n1` (stereo not drawn): the growth in the experiment on DU-145 prostate was 64%; with K-562 leukemia, 11.8%; in the experiment on MALME-3M melanoma, 14.6%; with MDA-MB-231 breast, 11.2%; with RXF 393 renal, 20.1%; in the experiment with SF-268 CNS, 43.7%. The growth with SF-295 CNS was 48.5%; with SF-539 CNS it was -51.1% (active); in the experiment on UACC-257 melanoma it was 42.6%; with M14 melanoma it was 11.6%; in the experiment with HCT-15 colon, 32%; in the experiment on HT29 colon, -41.4% (active). Also, the growth was 53.2% with SNB-75 CNS; 34.5% in the experiment on SNB-19 CNS; 27.5% in the experiment with U251 CNS; 31.3% in the experiment on PC-3 prostate; -48.7% (active) in the experiment on SK-MEL-5 melanoma; 25.6% in the experiment with UACC-62 melanoma. The growth was -56.4% (active) with LOX IMVI melanoma and 38.9% in the experiment on SK-MEL-28 melanoma.
For `CC(=O)Nc1ccc(-c2nc3cc(-c4ccc(O)cc4)ccc3n2C)cc1`, the growth is 54.9% in the experiment on DU-145 prostate; 15.5% in the experiment on K-562 leukemia; 68.4% in the experiment with MALME-3M melanoma; 53.4% in the experiment on MDA-MB-231 breast; 66.7% with RXF 393 renal; 68.1% in the experiment on SF-268 CNS. For the same compound, the growth is 47.1% with SF-295 CNS; 49.2% with SF-539 CNS; 80.8% in the experiment with UACC-257 melanoma; 63.9% in the experiment on M14 melanoma; 36.8% with HCT-15 colon; 53.6% in the experiment on HT29 colon. The growth with SNB-75 CNS is 44.1%; in the experiment with SNB-19 CNS, 68.8%; with U251 CNS, 59.9%; with PC-3 prostate, 74.6%; in the experiment with SK-MEL-5 melanoma, 78.3%; with UACC-62 melanoma, 51.4%. Moreover, the growth in the experiment with SK-MEL-28 melanoma was 74.3%.
For the compound `COc1cc2c(c(OC)c1OC)C(=O)CC(c1cccc(NC(=O)c3cc(NC(=O)[C@H](CO)NC(=O)OC(C)(C)C)ccc3Cl)c1)O2` (stereo partly drawn), the growth was 27.5% in the experiment with DU-145 prostate; 12.7% with K-562 leukemia; 43.2% with MALME-3M melanoma; 6.43% (active) in the experiment with MDA-MB-231 breast; 46.8% in the experiment on RXF 393 renal; 45.4% with SF-268 CNS. The growth in the experiment with SF-295 CNS was 37%; in the experiment with SF-539 CNS, 37%; with UACC-257 melanoma, 26.9%; in the experiment with M14 melanoma it was 22.5%; in the experiment on HCT-15 colon, 35.4%; in the experiment with HT29 colon, 15.7%. The growth with SNB-75 CNS is 54.8%; in the experiment with SNB-19 CNS, 45%; in the experiment on U251 CNS it was 25.4%; with PC-3 prostate, 28.1%; with SK-MEL-5 melanoma, 14.3%; in the experiment on UACC-62 melanoma, 40.2%. The growth in the experiment on SK-MEL-28 melanoma was 21%.
With `S=C(Nc1ccccc1)Nc1ccc(OCc2nc3ccccc3[nH]2)cc1`, the growth in the experiment with DU-145 prostate was 43.8%; in the experiment with K-562 leukemia, 15%; with MALME-3M melanoma, 51.6%; in the experiment with MDA-MB-231 breast, 37%; in the experiment on RXF 393 renal it was 75.1%; with SF-268 CNS it was 24.1%. For the same compound, the growth with SF-295 CNS was 24.2%; in the experiment on SF-539 CNS it was 30.7%; in the experiment on UACC-257 melanoma it was 48.2%; with M14 melanoma, 36.9%; with HCT-15 colon, 29.5%; in the experiment with HT29 colon it was 25.4%. For the same compound, the growth with SNB-75 CNS is 27.4%; in the experiment with SNB-19 CNS it was 39.8%; in the experiment on U251 CNS, 34.5%; in the experiment on PC-3 prostate, 42%; with SK-MEL-5 melanoma, 49.1%; in the experiment on UACC-62 melanoma it was 33.6%. Besides, in the experiment with SK-MEL-28 melanoma, the growth is 61.6%.
On to `C=C1CCC2C3(C)COC(c4ccccc4F)OC3CCC2(C)C1CC(O)C1=CCOC1=O` (stereo not drawn), for which the growth in the experiment on DU-145 prostate is 67.2%; in the experiment on K-562 leukemia, 21.3%; with MALME-3M melanoma it was 92.9%; with MDA-MB-231 breast, 77.7%; in the experiment on RXF 393 renal it was 50.7%; in the experiment with SF-268 CNS, 103%. In addition, the growth in the experiment on SF-295 CNS was 77.2%; in the experiment with SF-539 CNS, 16.3%; with UACC-257 melanoma it was 75.1%; with M14 melanoma, 26.5%; with HCT-15 colon, 9.86% (active); in the experiment with HT29 colon, 8.43% (active). For the same compound, the growth in the experiment on SNB-75 CNS was 43.9%; in the experiment on SNB-19 CNS it was 81.5%; in the experiment with U251 CNS, 53.4%; in the experiment with PC-3 prostate, 36.5%; with SK-MEL-5 melanoma, 65.8%; in the experiment with UACC-62 melanoma, 73.6%. In addition, in the experiment on SK-MEL-28 melanoma, the growth was 47.6%.
Regarding `CCOC(=O)COc1c(OC)c(OC)cc2oc(-c3cccc(C(=O)Nc4ccc(Cl)cc4)c3)cc(=O)c12`, the growth with DU-145 prostate is 64%; with K-562 leukemia, 23.2%; with MALME-3M melanoma it was 52%; in the experiment with MDA-MB-231 breast, 50.7%; in the experiment with RXF 393 renal it was 75.6%; in the experiment with SF-268 CNS, 56.1%. Moreover, the growth with SF-295 CNS is 38.2%; in the experiment with SF-539 CNS, 59.8%; with UACC-257 melanoma, 77.2%; in the experiment with M14 melanoma, 33.9%; in the experiment with HCT-15 colon it was 21.5%; in the experiment with HT29 colon, 22.9%. Further, the growth is 34.6% in the experiment on SNB-75 CNS; 62.3% in the experiment on SNB-19 CNS; 39.9% in the experiment with U251 CNS; 41.1% in the experiment with PC-3 prostate; 22.3% in the experiment with SK-MEL-5 melanoma; 55.1% in the experiment on UACC-62 melanoma. Further, the growth in the experiment on SK-MEL-28 melanoma was 68.6%.
For `Cn1cc(-c2nnc(N)nc2-c2c[nH]c3ccccc23)c2cccnc21`, the growth in the experiment with DU-145 prostate was 76.9%; in the experiment with K-562 leukemia it was 15.7%; with MALME-3M melanoma it was 38.2%; with MDA-MB-231 breast it was 48.5%; with RXF 393 renal, 71.1%; with SF-268 CNS, 65.9%. The growth in the experiment on SF-295 CNS was 32%; in the experiment on SF-539 CNS it was 49.3%; in the experiment on UACC-257 melanoma, 62.3%; with M14 melanoma, 20.8%; in the experiment on HCT-15 colon, 28.9%; in the experiment with HT29 colon, 17.2%. For the same compound, the growth in the experiment on SNB-75 CNS is 28.5%; in the experiment with SNB-19 CNS it was 51.6%; in the experiment with U251 CNS, 41.6%; with PC-3 prostate it was 57.8%; in the experiment on SK-MEL-5 melanoma it was 24.4%; with UACC-62 melanoma, 33.9%. The growth with SK-MEL-28 melanoma was 55%.
For the compound `O=C(COc1ccc(NC(=O)Nc2ccc(Cl)c(Cl)c2)cc1)N=Nc1c(O)[nH]c2ccccc12`, the growth was -42.7% (active) with DU-145 prostate; 5.06% (active) with K-562 leukemia; -79.3% (active) in the experiment with MALME-3M melanoma; -66.8% (active) in the experiment on MDA-MB-231 breast; -52.7% (active) with RXF 393 renal; -5.94% (active) in the experiment with SF-268 CNS. Besides, the growth in the experiment on SF-295 CNS was -48.9% (active); in the experiment with SF-539 CNS, -86.3% (active); with UACC-257 melanoma, -44.5% (active); with M14 melanoma, -76.5% (active); in the experiment on HCT-15 colon, 56.1%; with HT29 colon it was -45.9% (active). For the same compound, the growth in the experiment on SNB-75 CNS is -39.5% (active); in the experiment on SNB-19 CNS, -24.5% (active); in the experiment with U251 CNS it was -87.7% (active); with PC-3 prostate, -44.6% (active); with SK-MEL-5 melanoma it was 25.2%; with UACC-62 melanoma it was -56.5% (active). In addition, the growth in the experiment with SK-MEL-28 melanoma is -90.4% (active).
